Out of some 5,500 compounds screened, about 2,000 (36%) were called active. Inconclusive results (about 18%) are left out. No stated cut-off is given here; in the data, active means normalized growth mostly below about 0.91 (no sharp cut-off); inconclusive means no clear call, values can overlap the other calls; inactive means mostly above about 0.92. This is one part of the list.
Test: chemical genetic growth profiling, strain panel (AID 1159580);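 further: tested at 20 µM; growth read once vehicle control cultures reached saturation at 30 °C; 1 = growth at the plate median or of vehicle wells; lower values mean less growth of the strain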
Settings: S. cerevisiae deletion strains, growth OD
[1] = locus YAL040C, strain CLN3, hits give low values
[2] = locus YCL061C, strain MRC1 (second series), hits give low values
[3] = locus YDR363W, strain ESC2, hits give low values
[4] = locus YER002W, strain NOP16, hits give low values
[5] = locus YGR229C, strain SMI1, hits give low values
[6] = locus YMR263W, strain SAP30, hits give low values
[7] = locus YNL128W, strain TEP1, hits give low values
[8] = locus YNL175C, strain NOP13, hits give low values
[9] = locus YNL197C, strain WHI3, hits give low values
[10] = locus YNL224C, strain SQS1, hits give low values
[11] = locus YNL322C, strain KRE1, hits give low values
[12] = locus YOR083W, strain WHI5 (second series), hits give low values
[13] = locus YPL055C, strain LGE1, hits give low values
[14] = locus YPL241C, strain CIN2, hits give low values
[15] = locus YMR307W, strain GAS1, hits give low values

Measured: normalized growth

O=C(Nc1cc(C(=O)Nc2ccc(S(=O)(=O)O)cc2S(=O)(=O)O)cc(C(=O)Nc2ccc(S(=O)(=O)O)cc2S(=O)(=O)O)c1)Nc1cc(C(=O)Nc2ccc(S(=O)(=O)O)cc2S(=O)(=O)O)cc(C(=O)Nc2ccc(S(=O)(=O)O)cc2S(=O)(=O)O)c1
inactive: locus YAL013W, strain DEP1, hits give low values 0.995 | [1] 1.01 | [2] 0.998 | locus YDR150W, strain NUM1, hits give low values 0.997 | [3] 0.954 | [4] 1.02 | locus YGR078C, strain PAC10, hits give low values 0.987 | [5] 0.995 | [6] 0.99 | [7] 1 | [8] 1.01 | [9] 1.01 | [10] 0.993 | [11] 1.02 | [12] 0.993 | [13] 0.968 | [14] 1.01

CC(C)(C)c1o[nH]c(=O)c1CC(N)C(=O)O (stereo not given)
inactive: [1] 1.03 | [2] 1.01 | [4] 1 | [15] 0.968 | [7] 1 | [8] 1 | [9] 0.991 | [10] 0.992 | [11] 0.997 | [12] 1 | [14] 1.02

CC1=C[C@@H]2c3cccc4[nH]cc(c34)C[C@H]2N(C)C1
inactive: [1] 0.988 | [4] 0.993 | locus YJR075W, strain HOC1, hits give low values 1 | [6] 0.996 | [15] 1.01 | [8] 1 | [9] 1.01 | [10] 0.987 | [12] 1

Clc1cc(I)cc(Cl)c1NC1=NCCN1
inactive: [1] 1.01 | [2] 1.01 | [3] 1.02 | [4] 1.01 | [15] 0.987 | [8] 1.01 | [9] 1.01 | [10] 1.01 | [12] 1.06 | [13] 0.986

N=S(=O)(O)Cc1noc2ccccc12
inactive: [1] 0.966 | [2] 1 | [3] 1.03 | [4] 1.01 | [5] 1.01 | [15] 1.01 | [7] 1.05 | locus YNL153C, strain GIM3, hits give low values 0.998 | [8] 0.996 | [9] 1.02 | [10] 1.01 | [12] 1 | [14] 1.01
